“And” between values parts separate entries of the source, which are not always exact repeats. Equal values may be shown once.

This passage reports inhibition results from PubChem BioAssay AID651598 (Sanford-Burnham Center for Chemical Genomics, 2012).

Chain of C-X-C chemokine receptor type 6 (Homo sapiens) (O00574 whole entry, looked up): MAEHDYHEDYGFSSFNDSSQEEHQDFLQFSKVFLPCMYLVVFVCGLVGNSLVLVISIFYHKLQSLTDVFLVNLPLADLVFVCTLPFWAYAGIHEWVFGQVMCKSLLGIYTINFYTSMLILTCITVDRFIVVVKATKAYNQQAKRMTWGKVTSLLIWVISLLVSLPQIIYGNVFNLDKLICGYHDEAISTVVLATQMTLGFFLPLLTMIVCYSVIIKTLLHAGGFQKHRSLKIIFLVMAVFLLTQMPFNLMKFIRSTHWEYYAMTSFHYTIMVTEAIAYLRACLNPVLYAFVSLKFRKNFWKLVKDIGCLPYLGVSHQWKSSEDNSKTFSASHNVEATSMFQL

This assay addresses C-X-C chemokine receptor type 6 (Homo sapiens) (UniProt O00574). Briefly: APJ beta-arrestin recruitment blockade alongside CXCR6 – cell-based, DiscoveRx, panel, CHO-K1, counter-screen for CXCR6 antagonist project, SAR follow-up (AID 651598). Conditions: CHO-K1 PathHunter beta-arrestin luminescence, antagonist mode; run 6, at 80 µM (top of the series). (Recruitment of arrestin is a read-out of receptor activation apart from second messengers.)
For orientation: inhibition means the relative decrease from the control value, in per cent. As to `COc1cc(C(=O)NC2CCN(CC(=O)Nc3ccccc3)CC2)cc(OC)c1OC`, the inhibition came out at 20.7%. With `COc1cc(C(=O)NC2CC3CCCC(C2)N3CC(=O)Nc2ccccc2)cc(OC)c1OC` (stereo not drawn) the figure was 85.3% and 54.2% and 27.6%; with `COc1cc(C(=O)NC2CC3CCC(C2)N3CC(=O)Nc2ccccc2)cc(OC)c1OC` (stereo not drawn), 57.4% and -0.766%.
